From PubChem BioAssay
SARS PLpro yeast = inhibitors of SARS-CoV papain-like protease in yeast; Potency, µM (titrated, usually from 32.9 µM), inactives show at the highest dose activity, positive = growth rescue, most hits filed as activators; 330,000 compounds, 0.19% hits; AID 485353; S. cerevisiae expressing SARS-CoV PLpro, growth rescue; calls by dose curve; also: potency is read from the fitted curve at half-maximal effect; 0% is about no effect; nearly all actives have a fitted effect of over 55% in size
AMA1 RON2 block = inhibitors of Plasmodium falciparum AMA1-RON2 interaction | 360,000 compounds, 0.2% hits | AID 720542 | Potency, µM (highest dose often 58.2 µM), without a hit: top-dose activity change, negative = inhibition, usual class: inhibitors | AlphaScreen AMA1-biotinylated RON2 peptide binding;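 also: potency is read from the fitted curve at half-maximal effect; 0% = vehicle wells and -100% = peptide control; nearly all actives have a fitted effect of over 45% in size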
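AMA1 (3D7) with his tag at 25 nM final met compounds first, then biotinylated RON2 peptide at 25 nM; detection used donor plus acceptor beads, 10 µg/mL apiece, read by AlphaScreen after 30 min at room temperature.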
Pf growth 48h = inhibits P. falciparum growth in the first generation, 48 h | Potency, µM (titrated, usually from 28.7 µM), inactives show top-dose activity change, negative = inhibition, usual class: inhibitors | P. falciparum luciferase growth in erythrocytes, 48 h | 310,000 compounds, 5.9% hits; also: potency is read from the fitted curve at half-maximal effect; % is scaled to controls: 0 for no effect and ±100 for the full control effect
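Growth was read as firefly luciferase luminescence after a 48 h, 37 C, 5% CO2 exposure of compounds to reporter-bearing P. falciparum cultures (0.1% parasitemia, 2% hematocrit final) in Albumax-supplemented RPMI 1640.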
Pf growth 96h = inhibits malaria parasite growth, 96 h; P. falciparum luciferase reporter growth, 96 h; AID 504834; Potency, µM (top dose mostly 28.7 µM), without a hit: at the highest dose activity change, negative = inhibition, actives largely listed as inhibitors; 320,000 compounds, 6.9% hits; also: potency is read from the fitted curve at half-maximal effect; % is scaled to controls: 0 for no effect and ±100 for the full control effect
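Parasite growth measured via integrated firefly luciferase reporter in P. falciparum. Infected erythrocytes at 2% hematocrit, 0.05% parasitemia final were treated 96 hours at 37 C under 5% CO2, and luminescence was read.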
CHX counter = affects cycloheximide protein synthesis inhibition readout, counter-screen; cell reporter, cycloheximide protein synthesis inhibition counterscreen; max response, %; 300,000 compounds, 12% hits; AID 2314; in the data active = max response mostly above about 13%, no sharp cut-off; inactive = mostly below about 14%; also: read at 38.3 µM for the half of the compounds with a filed dose; 0% is about no effect
Shiga toxin inh = Shiga toxin inhibition. inhibition, % at 38.7 µM. AID 2315. 290,000 compounds, 9.2% hits. Vero cells, Shiga toxin protein synthesis inhibition reporter; in the data active = inhibition mostly above about 28%, no sharp cut-off; inactive = mostly below about 43%; also: 0% is about no effect
An asterisk follows results filed as active; [ ] = another dose, or the depositor's remark. Compounds with a hit are over-represented: about 19% of the library has one in this group of screens. Unless noted, calls follow the shape of the dose curve; as a rule, active = well fitted curve in the direction sought with a large enough effect; inconclusive = small, poorly fitted or top-dose-only effect, or another doubt; inactive = no such curve, though single readings can be large; an effect the other way counts as inactive or inconclusive.

For CN1CCCN(C(=O)c2c(F)cccc2Cl)CC1 the results were SARS PLpro yeast -1.8%, AMA1 RON2 block 2.1%, Pf growth 48h 9.3%, Pf growth 96h -23.6%, CHX counter -1.5 and Shiga toxin inh -14.6.
`Cc1ccc(N=C2S/C(=C\c3cn(CC(=O)O)c4ccccc34)C(=O)N2C)cc1` gave SARS PLpro yeast 6.5%, AMA1 RON2 block 9.4%[2.32 µM], Pf growth 48h inconclusive, Pf growth 96h inconclusive, CHX counter 3.8 and Shiga toxin inh 6.7.
`COc1ccccc1-n1c(SCC(=O)Nc2cc(C)on2)nc2c([nH]c3ccccc32)c1=O` gave SARS PLpro yeast 6.3%, AMA1 RON2 block -11.3%, Pf growth 48h -20.6%, Pf growth 96h 11.7µM*, CHX counter 7.5 and Shiga toxin inh 10.3.
`COc1ccc(C2(CNC(=O)c3ccc(OC)c([N+](=O)[O-])c3)CCCCC2)cc1OC` gave SARS PLpro yeast -7.9%, AMA1 RON2 block 3.2%, Pf growth 48h inconclusive, Pf growth 96h inconclusive, CHX counter 1.1 and Shiga toxin inh -9.4.
For O=C1c2ccccc2C(=O)N1CCCc1nc(-c2cccnc2)no1 the results were SARS PLpro yeast -2.5%, AMA1 RON2 block 17.1%, Pf growth 48h 7.8%, Pf growth 96h -0.8%[5.75 µM], CHX counter -4.0 and Shiga toxin inh -5.7.
`CC1(C)CC(N2CCCC2)=CC(=[N+]2CCCC2)C1` gave SARS PLpro yeast -3.9%, AMA1 RON2 block 6.8%, Pf growth 48h 1.47µM*, Pf growth 96h 0.329µM*, CHX counter 5.8 and Shiga toxin inh -3.6.
Screening Cc1ccc(NC(=O)Cn2nnc3ccccc32)cc1 returned SARS PLpro yeast -0.3%, AMA1 RON2 block -7.3%, Pf growth 48h 96.2%, Pf growth 96h -24.2%, CHX counter 36.6* and Shiga toxin inh 67.7*.
For COc1ccc(OC)c(S(=O)(=O)NCc2cc(-c3ccccc3)no2)c1 the results were SARS PLpro yeast -1.1%, AMA1 RON2 block 7.1%, Pf growth 48h -18.2%, Pf growth 96h inconclusive, CHX counter -1.0 and Shiga toxin inh -4.0.
For CCCn1cnc2cc(NCc3cccc(OC)c3O)ccc21 the results were SARS PLpro yeast 9.4%, AMA1 RON2 block 31.0%, Pf growth 48h 72.3%, Pf growth 96h 2.2%, CHX counter 37.3* and Shiga toxin inh 126.1*.
For Cc1nc(NC(=O)/C=C/c2ccccc2)sc1C(=O)N(C)C the results were SARS PLpro yeast -12.0%, AMA1 RON2 block -2.0%, Pf growth 48h 137.5%, Pf growth 96h 43.2%, CHX counter 40.2* and Shiga toxin inh 80.3*.
`COc1ccc(Cl)cc1N1C(=O)CC(N2CCN(S(=O)(=O)c3ccccc3F)CC2)C1=O` (stereo not drawn) gave SARS PLpro yeast -21.4% and AMA1 RON2 block 23.2%.
`CCN(CC)C(=O)c1cc2c(=O)n3ccccc3nc2s1` gave SARS PLpro yeast -1.6%, AMA1 RON2 block 22.4%, Pf growth 96h 100.9%, CHX counter 22.4 and Shiga toxin inh 37.6.
Screening CS(=O)(=O)N1CCN(c2ccc([N+](=O)[O-])cc2F)CC1 returned SARS PLpro yeast 3.7%, AMA1 RON2 block 2.7%, Pf growth 48h 19.5%, Pf growth 96h 95.5%, CHX counter 7.5 and Shiga toxin inh 16.2.
`C#CCNC(=O)C1=C[C@H](c2ccc(C(F)(F)F)cc2)C[C@H](OCCCCO)O1` gave SARS PLpro yeast -2.9%, AMA1 RON2 block -4.4%, Pf growth 48h inconclusive, Pf growth 96h inconclusive, CHX counter 8.6* and Shiga toxin inh 41.9.
For CC(=O)c1cccc(NC(=O)c2cccc(NC(=O)c3ccco3)c2)c1 the results were SARS PLpro yeast -3.4%, AMA1 RON2 block inconclusive, Pf growth 48h -1.2%, Pf growth 96h -20.1% and CHX counter 4.2.
`CC(Oc1ccccc1Cl)C(=O)Nc1ccc(S(=O)(=O)N2CCN(C)CC2)cc1` (stereo not drawn) gave AMA1 RON2 block 14.3%.
CCOC(=O)N1CCN(C(=O)CC(C(=O)N2CCc3ccccc32)n2ccnc2)CC1 (stereo not drawn) was read as SARS PLpro yeast 5.6%, AMA1 RON2 block -6.7%, Pf growth 48h 0.0329µM*, Pf growth 96h 19.1%, CHX counter -7.8 and Shiga toxin inh 2.2.
Screening Nc1ccc(NC(=O)c2ccc(C(=O)Nc3ccc(N)cc3)cc2)cc1 returned SARS PLpro yeast 0.4%, AMA1 RON2 block 5.1%, Pf growth 48h 6.4%, Pf growth 96h 37.4%, CHX counter -4.0 and Shiga toxin inh -5.5.
For COc1ccc(NC(=O)c2cc(-c3cccs3)on2)cc1OC the results were SARS PLpro yeast -2.0%, AMA1 RON2 block 6.5%, Pf growth 48h -4.9%, Pf growth 96h -15.3%, CHX counter 24.2* and Shiga toxin inh 36.1.
For COc1ccccc1C(=O)CN1C(=O)NC2(CCCCCC2)C1=O the results were SARS PLpro yeast -2.0% and AMA1 RON2 block -18.5%.
CCCC1=Nc2cc(C(=O)N3CCN(c4ccccn4)CC3)ccc2Sc2ccc(C)cc21 was read as SARS PLpro yeast -5.9%, AMA1 RON2 block -29.4%, Pf growth 48h 9.28µM*, Pf growth 96h inconclusive, CHX counter 18.4 and Shiga toxin inh 5.5.
Screening C/C(=N\NC(=O)c1ccccc1C)c1cccnc1 returned SARS PLpro yeast 1.1%, AMA1 RON2 block 19.7%, Pf growth 48h 50.1%, Pf growth 96h -22.1%, CHX counter 30.8* and Shiga toxin inh 105.6*.
`C[C@H]1CN([C@@H](C)CO)C(=O)c2cc(Br)cnc2O[C@H]1CN(C)C(=O)c1ccc2c(c1)OCO2` gave AMA1 RON2 block 13.4%.
For O=C(c1ccc2c(=O)n(Cc3ccco3)c(=S)[nH]c2c1)N1CCN(c2ccccc2)CC1 the results were SARS PLpro yeast -5.4%, AMA1 RON2 block -6.5%, Pf growth 48h 6.6%, Pf growth 96h 11.7µM*, CHX counter -0.7 and Shiga toxin inh -11.7.
`CC(=O)N1c2ccc(S(=O)(=O)NCC3CCC(C(=O)Nc4cc(C)ccn4)CC3)cc2CC1C` (stereo not drawn) gave SARS PLpro yeast 7.5%, AMA1 RON2 block -6.0%, Pf growth 48h inconclusive, Pf growth 96h inconclusive, CHX counter 1.2 and Shiga toxin inh 8.5.
Screening O=C(Cn1ncc2c1-c1ccccc1OC2)N(Cc1ccco1)C1CCCCC1 returned SARS PLpro yeast 2.1%, AMA1 RON2 block -18.7%, Pf growth 96h inconclusive, CHX counter -2.9 and Shiga toxin inh -9.3.
Screening CCOC(=O)C1=C(C)n2c(s/c(=C/c3cccc([N+](=O)[O-])c3)c2=O)=NC1c1ccc(O)c(OC)c1 (stereo not drawn) returned SARS PLpro yeast 1.9%, AMA1 RON2 block -6.4%, Pf growth 48h 2.94µM*, CHX counter -4.1 and Shiga toxin inh -2.4.
Screening COc1ccccc1CNC(=O)CCC(=O)n1ncc2cc(C)ccc21 returned SARS PLpro yeast 3.3%, AMA1 RON2 block 0.0%, Pf growth 48h 7.6%, Pf growth 96h 2.62µM*, CHX counter 6.0 and Shiga toxin inh 1.6.
Screening O=c1c(Br)c(N2CCCCC2)cnn1-c1ccccc1 returned SARS PLpro yeast -0.3%, AMA1 RON2 block 4.3%, Pf growth 48h 198.7%, Pf growth 96h 29.6%, CHX counter 21.0* and Shiga toxin inh 116.3*.
COC(=O)N1C(=O)[C@@](c2ccccc2)(C2CCCCC2)N1C(=O)OC was read as SARS PLpro yeast -13.6%, AMA1 RON2 block 0.4%, Pf growth 48h 39.1%, Pf growth 96h 46.0%, CHX counter 10.6* and Shiga toxin inh 13.1.
O=[N+]([O-])c1ccc(OCCN2CCNCC2)cc1 was read as SARS PLpro yeast -0.1%, AMA1 RON2 block -5.5%, Pf growth 48h -0.4%, Pf growth 96h inconclusive, CHX counter -3.8 and Shiga toxin inh -6.7.
